Screens from PubChem BioAssay.
OTUD3 inh = inhibitors of human OTUD3 deubiquitinase | OTU domain-containing protein 3 (Homo sapiens), Q5T2D3 | purified OTUD3, Ub-rhodamine fluorescence, 2 h | inhibition, % at 25 µM | 47,000 tested, 0.7% active | AID 1645858, 2021
Target sequence (Q5T2D3 whole entry, looked up, the tested form may be a part): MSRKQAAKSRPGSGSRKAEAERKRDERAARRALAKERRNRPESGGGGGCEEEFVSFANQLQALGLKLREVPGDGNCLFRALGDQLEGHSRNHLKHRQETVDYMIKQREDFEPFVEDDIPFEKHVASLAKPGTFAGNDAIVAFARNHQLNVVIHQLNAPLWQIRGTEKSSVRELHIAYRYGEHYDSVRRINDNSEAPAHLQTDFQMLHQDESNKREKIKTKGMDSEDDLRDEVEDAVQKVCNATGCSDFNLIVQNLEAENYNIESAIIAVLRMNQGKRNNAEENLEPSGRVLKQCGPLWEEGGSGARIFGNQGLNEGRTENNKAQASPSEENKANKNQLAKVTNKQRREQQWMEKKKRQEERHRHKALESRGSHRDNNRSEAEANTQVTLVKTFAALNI
USP7 block = inhibitors of human USP7 deubiquitinase; purified USP7, Ub-rhodamine cleavage fluorescence; inhibition, % at 20 µM; AID 1645854, 2021; 47,000 tested, 0.3% active; Ubiquitin carboxyl-terminal hydrolase 7 (Homo sapiens), Q93009
UCHL1 block = inhibitors of human UCHL1 deubiquitinase. Ubiquitin carboxyl-terminal hydrolase isozyme L1 (Homo sapiens), P09936. purified UCHL1, Ub-rhodamine cleavage fluorescence. inhibition, % at 20 µM. 47,000 tested, 0.2% active. AID 1645859, 2021
An asterisk follows results filed as active. An excerpt weighted towards active compounds, which were near 0.83% of everything screened. Rule as the data show it: active = inhibition above about 30%; inactive = the rest.

SMILES	OTUD3 inh	USP7 block	UCHL1 block
CC(=O)Nc1cccc(C(=O)N(Cc2ccco2)C2(C(=O)Nc3c(C)cccc3C)CCCCC2)c1	-10.3	-1.8	2.2
CC1OC2CC(O)C1(O)C1=C2C(=O)c2c(O)c3c(c(O)c2C1=O)[C@H](C)O[C@H]1CC(=O)O[C@@H]31 (some centres not stated)	-7.3	-27.1	-4.2
Nc1ccc(F)c(NS(=O)(=O)c2ccccc2)c1	55.4*	11.7	30.8*
COc1ccc(-c2nc(-c3ccc(OC)cc3)c(S(=O)(=O)CC(=O)Nc3ccc(F)cc3)[nH]2)cc1	-3.3	-1.2	1.7
COC(=O)Nc1cccn(Cc2c(Cl)cccc2Cl)c1=O	80.6*	-13.3	22.0
C=C1Nc2ccccc2C(=O)N1c1cccc(NC(=O)c2ccc(C)cc2)c1	-1.0	1.0	0.2
Cc1cc(C)nc(SCC(=O)N(Cc2ccco2)C2(C(=O)Nc3c(C)cccc3C)CCCCC2)n1	56.8*	7.3	2.0
O=C(NCc1noc(-c2ccccc2)n1)c1ccc(-c2noc(C3CC3)n2)cc1	6.4	4.4	4.2
COc1cc(C#N)c(NC(=NCc2ccc(F)cc2)SC)cc1OC	7.7	4.5	4.8
COc1cccc(Cn2nc3n(CC(C)C)c(=O)c4ccc(C(=O)NCC(C)C)cc4n3c2=O)c1	36.4*	4.7	0.4
COc1cccc(C(=O)Cn2nc3n(CCC(C)C)c(=O)c4sccc4n3c2=O)c1	0.0	4.6	4.7
O=C(NCCN1CCOCC1)c1cc(-c2ccc(Br)cc2)nc2ccccc12	-4.9	-2.6	1.6
Cc1nnc(-c2ccc3ccn(CC(=O)NC4CCCCCC4)c3c2)o1	9.1	-0.4	1.2
CC(C)=CCC[C@](C)(O)[C@H]1CC[C@]2(C)[C@@H]1CC[C@@H]1[C@@]3(C)CC[C@H](O)C(C)(C)[C@@H]3CC[C@]12C	6.5	10.0	6.1
Cc1cc(CSc2ncccc2C(=O)Nc2ccnn2Cc2ccccn2)no1	-6.3	-0.8	-3.1
O=C(Cn1cc(C(=O)C2CCCCC2)c2ccccc21)Nc1ccccc1C(F)(F)F	6.1	18.6	1.6
Cc1cc(CSc2ncccc2C(=O)Nc2ccnn2Cc2cccnc2)no1	81.3*	4.3	1.6
O=C(NCc1ccc(F)cc1)c1cccc(Nc2nc3ccccc3n3cnnc23)c1	66.9*	3.9	0.2
O=C(Nc1ccccc1F)c1cncc(NS(=O)(=O)c2ccccc2)c1	6.0	4.3	5.5
O=C(CCSc1ccccc1)Nc1ccc(Oc2ccccc2)cc1	6.3	12.2	5.9
CC(C)C(=O)O[C@H]1[C@H](C)C(=O)O[C@@H](C)[C@@H](NC(=O)c2cccc(NC=O)c2O)C(=O)O[C@@H]1C	17.9	-7.5	-5.9
C=C(C)[C@@H]1CC[C@]2(C)[C@H](CC[C@@H]3[C@@H](C(C)(O)CCC=C(C)C)CC[C@]32C)[C@@]1(C)CCC(=O)O (some centres not stated)	87.5*	85.2*	44.5*
CCCCC/C=C/c1c(O)cc(CC=C(C)C)c(O)c1C=O	2.8	-13.2	-14.7
Cc1noc(-c2ccc(-n3cnc(C(=O)NCc4ccccc4)c3)nc2)n1	3.8	5.3	4.7
Cc1nnc(-c2ccc3ccn(CC(=O)N4CCN(c5ccccc5)CC4)c3c2)o1	72.8*	-14.8	24.7
SMILES	OTUD3 inh	USP7 block	UCHL1 block
CCN(CC)c1cc(C)c2cc(NC(=O)CCc3ccc(OC)cc3)ccc2n1	12.8	7.5	7.4
CCOC(=O)c1cn(C2CC2)c2cc(N3CCNCC3)c([N+](=O)[O-])cc2c1=O	13.9	8.9	4.3
Cc1nnc(-c2ccc3ccn(CC(=O)NC4CCCC4)c3c2)o1	-5.8	0.3	-1.4
Cc1ccc(C2CC(=O)C3=C(C2)Nc2ccccc2N(C(=O)c2ccccc2)C3c2ccccc2)cc1 (configuration not stated)	9.8	22.3	10.0
O=[N+]([O-])c1ccc(C(O)CN2CCN(Cc3ccccc3)CC2)cc1 (configuration not stated)	8.1	0.0	79.1*
Cc1nc(SCC(=O)Nc2cc(Cl)ccc2C)c2oc3ccccc3c2n1	17.0	11.8	2.5
Cc1c(C(=O)N2CCOCC2)nnn1-c1cccc2c1CCN(C)C2	-0.8	-0.4	-2.0
Cc1c(Cl)cccc1NC(=O)Cn1cc(C(=O)C2CC2)c2ccccc21	-4.1	35.7*	3.5
CC(C)C(=O)Nc1ccc(-n2cnc(C(=O)N3CCCCC3)c2)nc1	6.0	3.7	2.0
O=C(NCC1CC1)C1CCCN(c2ccc(-c3ccccc3)nn2)C1 (configuration not stated)	30.0*	-4.9	0.2
CCCCCCCCC/C=C/C(=O)CCc1c(O)c(C=O)c2c(c1O)C(=O)OC2O (configuration not stated)	74.6*	86.7*	86.3*
CC1OC2CC(O)C1(O)C1=C2C(O)=C(C(N)=O)C(=N)C1=O (configuration not stated)	51.0*	-33.6	52.0*
CCOc1ccc(NC(=O)Cn2cnc(S(=O)(=O)N3CCc4ccccc43)c2)cc1	12.4	11.8	2.3
Cc1cccc(-n2nc(C)c3c2NC(=O)CC3C(=O)c2cc3ccccc3o2)c1 (configuration not stated)	-6.5	0.1	4.2
COc1ccc(-c2ccnc(-c3ccc(OCc4cccc(F)c4)cc3)n2)cc1	21.7	7.9	6.1
CN1CC2CN(C(=O)Nc3cccnc3)CCN2Cc2ccccc21 (configuration not stated)	-241.3	-146.8	-157.1
CCOc1ccccc1C(=O)Nc1ccc(-c2nccs2)cc1	0.0	-3.7	2.5
O=C(NCc1nnc2c(C(F)(F)F)cc(Cl)cn12)c1sc2ccccc2c1Cl	-16.0	-1.6	1.0
C=C1Nc2ccccc2C(=O)N1c1cccc(NC(=O)c2ccc(C)c(C)c2)c1	30.2*	2.5	6.3
COc1ccccc1CNC(=O)c1cccc(Nc2nc3ccccc3n3cnnc23)c1	-13.5	-1.0	-5.1
O=[N+]([O-])c1ccc(N2CCN(CC(O)c3ccc4c(c3)CCN4)CC2)cc1 (configuration not stated)	-5.8	-8.2	-0.8
N#Cc1ccc(NC(=O)Nc2cccn(Cc3c(F)cccc3Cl)c2=O)cc1	-10.0	-25.5	4.6
O=C(Nc1cccc2cccnc12)c1nnn(-c2ccccc2)n1	-0.1	-3.9	-2.7
Cc1ccccc1NC(=O)Cn1c(C)nc2c(c1=O)CCN(Cc1ccccc1)C2	-5.7	-2.5	-1.1
Cc1nnc(-c2ccc3ccn(CC(=O)N4CCCc5ccccc54)c3c2)o1	2.1	-26.7	51.3*
SMILES	OTUD3 inh	USP7 block	UCHL1 block
CCc1ccc(-n2c(=O)[nH]c3c(c2=O)C(C)(C)Cc2ccccc2-3)cc1	7.8	6.5	-2.5
COc1ccccc1CNC(=O)Cn1c(C)nc2onc(C)c2c1=O	11.8	5.2	2.5
O=C(COC(=O)c1ccc2[nH]c3c(c2c1)CCCC3)Nc1ccc2c(c1)OCO2	7.5	-8.3	0.3
Cc1cccc(C)c1NC(=O)C1(N(Cc2ccco2)C(=O)c2ccccc2F)CCCCC1	11.2	3.3	4.5
CCCCc1ccc(-c2cc(C(=O)NCCN3CCOCC3)c3cc(Br)ccc3n2)cc1	30.1*	-8.7	-4.0
O=C(NCCc1ccccc1)C1CCCN(c2ccc(-c3ccccc3)nn2)C1 (configuration not stated)	3.4	-0.2	-1.4
